# Laboratory results published in paper PMC5540273 (PLoS ONE, 2017).
# Like-named read-outs stand apart in the source and are kept apart here.
# Experiments:
# SRMS = settings: concentration: 1 μM, replicates: in singlicate; n = 1
# SRPK1 = settings: concentration: 1 μM, replicates: in singlicate; n = 1
# SRPK2 = settings: concentration: 1 μM, replicates: in singlicate; n = 1
# SRPK3 = settings: concentration: 1 μM, replicates: in singlicate; n = 1
# STK16 = settings: concentration: 1 μM, replicates: in singlicate; n = 1
# STK33 = settings: concentration: 1 μM, replicates: in singlicate; n = 1
# STK35 = settings: concentration: 1 μM, replicates: in singlicate; n = 1
# STK36 = settings: concentration: 1 μM, replicates: in singlicate; n = 1
# STK39 = settings: concentration: 1 μM, replicates: in singlicate; n = 1
# SYK = settings: concentration: 1 μM, replicates: in singlicate; n = 1
# SgK110 = settings: concentration: 1 μM, replicates: in singlicate; n = 1
# TAK1 = tested on: T1, TAK1; settings: concentration: 1 μM, replicates: in singlicate; n = 1
# T1 construct: gene MAP3K7
# TAOK1 = settings: concentration: 1 μM, replicates: in singlicate; n = 1
# TAOK2 = settings: concentration: 1 μM, replicates: in singlicate; n = 1
# TAOK3 = settings: concentration: 1 μM, replicates: in singlicate; n = 1
# TBK1 = settings: concentration: 1 μM, replicates: in singlicate; n = 1
# TEC = settings: concentration: 1 μM, replicates: in singlicate; n = 1
# TESK1 = settings: concentration: 1 μM, replicates: in singlicate; n = 1
# TGFBR1 = settings: n = 1
# TGFBR2 = settings: concentration: 1 μM, replicates: in singlicate; n = 1
# [1] = concentration: 1 μM, replicates: in singlicate
# 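Also: KINOMEscan kinase panel screen.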
structure (smiles),measurement,setting,value
Cn1ccc2ncnc(Oc3ccc(NC(=O)Nc4cccnc4)c(Cl)c3)c21,%Inh,SRMS,0%
same,%Inh,SRPK1,12%
same,%Inh,SRPK2,0%
same,%Inh,SRPK3,0%
same,%Inh,STK16,3%
same,%Inh,STK33,0%
same,%Inh,STK35,6%
same,%Inh,STK36,13%
same,%Inh,STK39,0%
same,%Inh,SYK,0%
same,%Inh,SgK110,49%
same,%Inh,TAK1,12%
same,%Inh,TAOK1,0%
same,%Inh,TAOK2,0%
same,%Inh,TAOK3,0%
same,%Inh,TBK1,5%
same,%Inh,TEC,6%
same,%Inh,TESK1,0%
same,%Inh,TGFBR1; [1],0%
same,%Inh,TGFBR2,0%
COc1ccc(Nc2nccc(N3CCC(NC(=O)Nc4ccc5c(c4)OCO5)C3)n2)cc1 (centres unmarked) [GSK1379745],%Inh,SRMS,0%
same,%Inh,SRPK1,29%
same,%Inh,SRPK2,3%
same,%Inh,SRPK3,17%
same,%Inh,STK16,0%
same,%Inh,STK33,3%
same,%Inh,STK35,8%
same,%Inh,STK36,0%
same,%Inh,STK39,17%
same,%Inh,SYK,40%
same,%Inh,SgK110,2%
same,%Inh,TAK1,0%
same,%Inh,TAOK1,0%
same,%Inh,TAOK2,0%
same,%Inh,TAOK3,0%
same,%Inh,TBK1,18%
same,%Inh,TEC,9%
same,%Inh,TESK1,12%
same,%Inh,TGFBR1; [1],8%
same,%Inh,TGFBR2,0%
O=C(c1ccc(-c2cc(-c3c[nH]nc3-c3ccccn3)ccn2)cc1)N1CCCC1 [GW792479],%Inh,SRMS,0%
same,%Inh,SRPK1,0%
same,%Inh,SRPK2,64%
same,%Inh,SRPK3,26%
same,%Inh,STK16,16%
same,%Inh,STK33,0%
same,%Inh,STK35,0%
same,%Inh,STK36,0%
same,%Inh,STK39,0%
same,%Inh,SYK,20%
same,%Inh,SgK110,6%
same,%Inh,TAK1,0%
same,%Inh,TAOK1,0%
same,%Inh,TAOK2,45%
same,%Inh,TAOK3,0%
same,%Inh,TBK1,59%
same,%Inh,TEC,8%
same,%Inh,TESK1,20%
same,%Inh,TGFBR1; 1 µM,93.6%
same,%Inh,TGFBR2,39%
CN1CCC(n2cnc(-c3ccc(F)cc3)c2-c2ccnc(NC3CCNCC3)n2)CC1 [SB-229482],%Inh,SRMS,28%
same,%Inh,SRPK1,0%
same,%Inh,SRPK2,27%
same,%Inh,SRPK3,16%
same,%Inh,STK16,12%
same,%Inh,STK33,0%
same,%Inh,STK35,0%
same,%Inh,STK36,24%
same,%Inh,STK39,47%
same,%Inh,SYK,0%
same,%Inh,SgK110,0%
same,%Inh,TAK1,34%
same,%Inh,TAOK1,0%
same,%Inh,TAOK2,0%
same,%Inh,TAOK3,0%
same,%Inh,TBK1,0%
same,%Inh,TEC,0%
same,%Inh,TESK1,7%
same,%Inh,TGFBR1; [1],28%
same,%Inh,TGFBR2,16%
CNc1nccc(-c2c(-c3ccc(F)cc3)ncn2CCCN2CCOCC2)n1 [SB-222516],%Inh,SRMS,0%
same,%Inh,SRPK1,19%
same,%Inh,SRPK2,0%
same,%Inh,SRPK3,0%
same,%Inh,STK16,0%
same,%Inh,STK33,21%
same,%Inh,STK35,0%
same,%Inh,STK36,0%
same,%Inh,STK39,8%
same,%Inh,SYK,0%
same,%Inh,SgK110,7%
same,%Inh,TAK1,0%
same,%Inh,TAOK1,0%
same,%Inh,TAOK2,0%
same,%Inh,TAOK3,0%
same,%Inh,TBK1,5%
same,%Inh,TEC,33%
same,%Inh,TESK1,10%
same,%Inh,TGFBR1; [1],0%
same,%Inh,TGFBR2,16%
Cc1ccc(NC(=O)c2cccc(C#N)c2)cc1-c1ccc(C(=O)Nc2ccncc2)cc1 [GSK1398463],%Inh,SRMS,0%
same,%Inh,SRPK1,11%
same,%Inh,SRPK2,0%
same,%Inh,SRPK3,12%
same,%Inh,STK16,0%
same,%Inh,STK33,0%
same,%Inh,STK35,5%
same,%Inh,STK36,0%
same,%Inh,STK39,16%
same,%Inh,SYK,0%
same,%Inh,SgK110,3%
same,%Inh,TAK1,0%
same,%Inh,TAOK1,0%
same,%Inh,TAOK2,23%
same,%Inh,TAOK3,3%
same,%Inh,TBK1,20%
same,%Inh,TEC,11%
same,%Inh,TESK1,0%
same,%Inh,TGFBR1; [1],0%
same,%Inh,TGFBR2,0%
COc1ccc(-c2oc3ncnc(N)c3c2-c2ccc(OC)cc2)cc1 [SB-589132],%Inh,SRMS,6%
same,%Inh,SRPK1,30%
same,%Inh,SRPK2,53%
same,%Inh,SRPK3,0%
same,%Inh,STK16,57%
same,%Inh,STK33,0%
same,%Inh,STK35,0%
same,%Inh,STK36,0%
same,%Inh,STK39,24%
same,%Inh,SYK,20%
same,%Inh,SgK110,0%
same,%Inh,TAK1,0%
same,%Inh,TAOK1,0%
same,%Inh,TAOK2,0%
same,%Inh,TAOK3,0%
same,%Inh,TBK1,0%
same,%Inh,TEC,15%
same,%Inh,TESK1,36%
same,%Inh,TGFBR1; [1],7%
same,%Inh,TGFBR2,12%
CCCc1ccc(S(=O)(=O)NC2CCN(c3ccnc(Nc4ccc(OC)cc4)n3)C2)cc1 (centres unmarked) [GSK1379737],%Inh,SRMS,0%
same,%Inh,SRPK1,28%
same,%Inh,SRPK2,28%
same,%Inh,SRPK3,0%
same,%Inh,STK16,1%
same,%Inh,STK33,0%
same,%Inh,STK35,0%
same,%Inh,STK36,15%
same,%Inh,STK39,17%
same,%Inh,SYK,18%
same,%Inh,SgK110,0%
same,%Inh,TAK1,0%
same,%Inh,TAOK1,0%
same,%Inh,TAOK2,0%
same,%Inh,TAOK3,0%
same,%Inh,TBK1,0%
same,%Inh,TEC,0%
same,%Inh,TESK1,36%
same,%Inh,TGFBR1; [1],28%
same,%Inh,TGFBR2,0%
COc1cc2c(Nc3cccc(NC(=O)c4ccccc4)c3)ncnc2cc1OCCCN1CCOCC1 [GSK223810],%Inh,SRMS,0%
same,%Inh,SRPK1,34%
same,%Inh,SRPK2,0%
same,%Inh,SRPK3,23%
same,%Inh,STK16,0%
same,%Inh,STK33,4%
same,%Inh,STK35,5%
same,%Inh,STK36,9%
same,%Inh,STK39,0%
same,%Inh,SYK,9%
same,%Inh,SgK110,0%
same,%Inh,TAK1,0%
same,%Inh,TAOK1,0%
same,%Inh,TAOK2,0%
same,%Inh,TAOK3,0%
same,%Inh,TBK1,1%
same,%Inh,TEC,0%
same,%Inh,TESK1,0%
same,%Inh,TGFBR1; [1],0%
same,%Inh,TGFBR2,0%
CS(=O)(=O)CCNCc1nc(-c2ccc3ncnc(Nc4ccc(OCc5cccc(F)c5)c(Cl)c4)c3c2)cs1.Cl [GW583340],%Inh,SRMS,0%
same,%Inh,SRPK1,2%
same,%Inh,SRPK2,0%
same,%Inh,SRPK3,0%
same,%Inh,STK16,8%
same,%Inh,STK33,0%
same,%Inh,STK35,0%
same,%Inh,STK36,0%
same,%Inh,STK39,1%
same,%Inh,SYK,18%
same,%Inh,SgK110,0%
same,%Inh,TAK1,0%
same,%Inh,TAOK1,0%
same,%Inh,TAOK2,0%
same,%Inh,TAOK3,0%
same,%Inh,TBK1,14%
same,%Inh,TEC,0%
same,%Inh,TESK1,80%
same,%Inh,TGFBR1; [1],0%
same,%Inh,TGFBR2,0%
